# Laboratory results: PubChem BioAssay
# Activity calls are given as the source filed them.
# How the values were obtained:
# [1] = system: Plasmodium falciparum Sir2 (PF13_0152, Sir2A); assay: Plasmodium falciparum Sir2A binding compounds – biochemical, small-molecule microarray, 635 nm fluorescence, primary screen (AID 1098); details: fluorescence 635 nm, higher = more signal;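 note: score merges spot fluorescence intensity with its signal-to-noise ratio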
# [2] = probe aDKK1 binding to arrayed compounds – biochemical, biotinylated probe, 635/667 nm fluorescence, primary screen (AID 1099); details: small-molecule microarray, higher = more signal;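 note: score merges 667nm spot fluorescence with signal to noise across triplicate slides; reference of the scale not given here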
# [3] = probe aCHRDL2 binding to arrayed compounds – biochemical, biotinylated probe, 635/667 nm fluorescence, primary screen (AID 1100); details: small-molecule microarray, higher = more signal
# [4] = change in splice reporter luminescence, either direction, cell-based, HEK293, spliceosome inhibition project, primary screen (AID 1101); details: HEK293 splicing luciferase reporter, 24 h, higher = more signal, called active from +8 up or from −8 down;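 note: HEK293 cells carrying a splicing-competent luciferase reporter gene; test concentration not given here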
# [5] = target: Fibroblast growth factor 10 (Homo sapiens) (UniProt O15520); assay: compounds binding fibroblast growth factor 10 – biochemical, small-molecule microarray, 635 nm fluorescence, primary screen (AID 1102); details: FGF10 binding, fluorescence 635 nm, higher = more signal
# Sequence of Fibroblast growth factor 10 (Homo sapiens) (O15520 whole entry, looked up): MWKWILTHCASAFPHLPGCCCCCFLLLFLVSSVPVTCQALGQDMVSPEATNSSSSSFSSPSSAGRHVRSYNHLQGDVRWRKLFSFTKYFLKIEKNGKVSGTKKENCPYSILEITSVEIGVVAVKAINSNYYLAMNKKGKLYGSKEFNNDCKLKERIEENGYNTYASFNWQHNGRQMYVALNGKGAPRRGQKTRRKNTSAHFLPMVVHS
# [6] = system: glycogen synthase kinase-3 (GSK3A per assay name; protocol says GSK3B); assay: compounds binding glycogen synthase kinase-3 – biochemical, small-molecule microarray, 635 nm fluorescence, GSK3A, primary screen (AID 1103); details: fluorescence 635 nm, higher = more signal; note: the record names both GSK3A and GSK3B
# [7] = target: Epidermal growth factor receptor (Homo sapiens) (UniProt P00533); assay: compounds binding epidermal growth factor receptor – biochemical, small-molecule microarray, 635 nm fluorescence, primary screen (AID 1104); details: EGFR binding, higher = more signal;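 note: score merges 667 nm emission intensity with spot signal to noise over triplicate slides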
# Sequence of Epidermal growth factor receptor (Homo sapiens) (P00533 whole entry, looked up): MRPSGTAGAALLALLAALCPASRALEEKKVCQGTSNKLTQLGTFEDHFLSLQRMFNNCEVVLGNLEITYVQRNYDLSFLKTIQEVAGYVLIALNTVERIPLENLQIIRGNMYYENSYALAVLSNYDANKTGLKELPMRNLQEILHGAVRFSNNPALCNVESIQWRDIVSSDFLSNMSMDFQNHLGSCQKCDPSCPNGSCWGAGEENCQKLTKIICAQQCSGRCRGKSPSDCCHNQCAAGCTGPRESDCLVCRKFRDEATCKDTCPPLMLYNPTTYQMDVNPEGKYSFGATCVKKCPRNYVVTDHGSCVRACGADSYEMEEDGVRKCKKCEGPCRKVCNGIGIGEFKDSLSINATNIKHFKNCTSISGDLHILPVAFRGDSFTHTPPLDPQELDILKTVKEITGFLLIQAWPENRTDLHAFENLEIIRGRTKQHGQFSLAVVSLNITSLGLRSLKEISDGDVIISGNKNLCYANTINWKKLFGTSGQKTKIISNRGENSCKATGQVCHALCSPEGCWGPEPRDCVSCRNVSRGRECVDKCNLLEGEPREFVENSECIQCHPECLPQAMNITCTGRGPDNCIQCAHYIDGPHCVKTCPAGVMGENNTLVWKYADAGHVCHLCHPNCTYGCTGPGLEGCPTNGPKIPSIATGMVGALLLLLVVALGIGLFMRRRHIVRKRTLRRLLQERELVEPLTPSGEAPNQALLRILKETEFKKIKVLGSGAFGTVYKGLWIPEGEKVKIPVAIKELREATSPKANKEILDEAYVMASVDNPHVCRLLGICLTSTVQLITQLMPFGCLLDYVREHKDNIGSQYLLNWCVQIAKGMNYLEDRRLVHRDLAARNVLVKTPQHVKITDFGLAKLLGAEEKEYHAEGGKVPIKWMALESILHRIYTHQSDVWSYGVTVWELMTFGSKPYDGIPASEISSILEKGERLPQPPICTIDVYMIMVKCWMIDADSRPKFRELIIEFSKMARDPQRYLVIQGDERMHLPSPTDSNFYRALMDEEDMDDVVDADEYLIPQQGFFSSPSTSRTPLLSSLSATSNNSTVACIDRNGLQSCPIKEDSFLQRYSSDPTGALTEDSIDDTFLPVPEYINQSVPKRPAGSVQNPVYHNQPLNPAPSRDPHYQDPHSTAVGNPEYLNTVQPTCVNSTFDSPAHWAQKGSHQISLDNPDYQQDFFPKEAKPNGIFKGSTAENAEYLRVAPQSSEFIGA
# [8] = target: Follistatin-related protein 3 (Homo sapiens) (UniProt O95633); assay: compounds binding follistatin-related protein 3 – biochemical, small-molecule microarray, 635 nm fluorescence, primary screen (AID 1105); details: FSTL3 binding, higher = more signal;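 note: score merges emission near 667 nm and signal to noise per printed spot across three slides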
# Sequence of Follistatin-related protein 3 (Homo sapiens) (O95633 whole entry, looked up): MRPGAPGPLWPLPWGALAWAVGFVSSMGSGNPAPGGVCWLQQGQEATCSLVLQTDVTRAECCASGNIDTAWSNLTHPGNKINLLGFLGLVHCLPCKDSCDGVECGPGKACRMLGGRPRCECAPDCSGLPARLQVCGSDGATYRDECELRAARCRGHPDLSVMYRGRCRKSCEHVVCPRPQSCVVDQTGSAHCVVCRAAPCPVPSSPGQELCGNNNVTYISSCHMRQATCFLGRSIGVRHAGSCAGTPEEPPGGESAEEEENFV
# [9] = target: Dickkopf-related protein 1 (Homo sapiens) (UniProt O94907); assay: small molecules binding DKK1 protein – biochemical, small-molecule microarray, 635 nm fluorescence scan, primary screen (AID 1106); details: higher = more signal;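 note: score merges emission near 667 nm with signal to noise over three replicate slides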
# Sequence of Dickkopf-related protein 1 (Homo sapiens) (O94907 whole entry, looked up): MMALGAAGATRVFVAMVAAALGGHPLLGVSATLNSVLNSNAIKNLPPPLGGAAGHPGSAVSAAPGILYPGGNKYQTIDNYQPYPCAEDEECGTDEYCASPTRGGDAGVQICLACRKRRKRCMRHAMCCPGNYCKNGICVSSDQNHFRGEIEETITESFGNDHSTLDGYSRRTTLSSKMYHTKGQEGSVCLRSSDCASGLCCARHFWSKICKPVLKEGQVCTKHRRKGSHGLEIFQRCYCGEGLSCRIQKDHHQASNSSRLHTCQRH
# [10] = system: Inhibin beta A chain (activin A); assay: small molecules binding activin A – biochemical, small-molecule microarray, 635 nm fluorescence scan, primary screen (AID 1107); details: INHBA, higher = more signal;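 note: mouse activin A protein probed at 4.33 µg/mL on printed slides; score merges bound-protein fluorescence near 667 nm with spot signal-to-noise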
SMILES,composite z-score [1],composite z-score [2],composite z-score [3],z-score [4],composite z-score [5],composite z-score [6],composite z-score [7],composite z-score [8],composite z-score [9],composite z-score [10]
COc1ccc([Si](C)(C)[C@@H]2[C@@H](CC(=O)N(CCO)Cc3ccccc3)O[C@]3(C(=O)N(Cc4cccc(I)c4)c4ccccc43)[C@H]2C)cc1,0.824,-0.0248,0.337,-0.847 (inactive),1.45,0.766,0.661,1.42,1.34,0.963
COc1cc(Cc2cc3c(c(CCc4ccccc4)n2)[Si](C(C)C)(C(C)C)O[C@H]3c2ccccc2)cc(OC)c1OC,1.05,0.0709,0.366,-1.06 (inactive),-0.507,-1.04,-0.4,-0.617,-0.308,0.87
C=CCOC(=O)[C@H]1[C@@H]2C(=O)O[C@@H](c3ccccc3)[C@@H](c3ccccc3)N2[C@@H](c2ccc(OCCOC(=O)[C@H]3C[C@H]4C(=O)NCC(=O)N4[C@H]3c3ccc(O)cc3)cc2)[C@]12C(=O)Nc1ccccc12,1.33,0.101,0.116,0.417 (inactive),1.28,1.3,0.756,1.23,0.974,0.511
CCCCC(=C=CC[C@@H](O)c1ccccc1OCCO)C[C@@H](O)c1ccccn1,1.55,-0.124,-0.167,-0.0777 (inactive),0.473,-0.644,0.125,0.143,0.141,0.624
Cc1ccc(S(=O)(=O)N2[C@@H](c3ccccc3)C(C(=O)O)=CC[C@H]2c2ccc(F)cc2)cc1,-0.434,-0.224,0.633,-0.207 (inactive),0.876,1.08,-0.882,0.489,-0.757,-1.32
C[C@H]1C2[C@H](Cc3ccccc3)NC(=O)[C@]23C(=O)N[C@@H](Cc2ccccc2)C(=O)N2CCC[C@H]2C(=O)NC/C=C/CC/C=C/C3[C@@H]2O[C@]12C (stereo not given in full),1.26,-0.297,-0.684,0.437 (inactive),1.38,0.769,-0.0947,0.895,0.272,0.87
COc1ccc([Si](C)(C)[C@H]2[C@H](CC(=O)N3CCC[C@H]3CO)O[C@@]3(C(=O)N(C)c4c(Br)cc(C)cc43)[C@@H]2C)cc1,1.91,0.94,0.244,0.00593 (inactive),1.5,1.32,0.775,1.16,1.08,1.34
O=C/C=C/c1ccc(-c2ccccc2)cc1,-0.821,-0.241,0.149,-1.04 (inactive),0.141,-0.1,0.005,0.0445,-0.14,1.1
C=CC[C@]1(C(=O)NCC(O)CO)N=C(c2ccc(OCCCO)cc2)O[C@H]1c1ccccc1CN=[N+]=[N-] (stereo not given in full),-0.285,0.783,1.18,0.704 (inactive),0.722,0.7,-2.08,-1.17,-0.471,0.274
CC(C)[Si]1(C(C)C)OCc2cc(-c3ccc(-c4ccc(Cl)c(Cl)c4)o3)nc(-c3ccc(Oc4ccccc4)cc3)c21,-0.952,0.118,0.745,-1.25 (inactive),-1.78,-2.03,-1.46,-2.09,-2.01,0.434
CCOC(=O)C[C@H]1[C@H](OC(=O)c2cc3ccccc3oc2=O)[C@@H](NC(=O)c2ccc(-c3ccccc3)cc2)c2cc(OCCCO)ccc2N1C(=O)Cc1ccc(OC)cc1,0.782,0.0384,-0.037,0.595 (inactive),1.04,0.889,0.419,0.686,0.682,0.321
COC(=O)[C@H](Cc1ccccc1)N1CC(C)(OC)O[C@@H](Cc2ccccc2)[C@H]1/C=C/C1CC1 (stereo not given in full),0.292,-0.158,0.0982,-0.579 (inactive),-0.105,0.178,-0.359,-0.151,-0.268,0.609
Cc1ccc(S[C@]2(C(=O)NCC(C)C)CC(=O)N(C(C)C)[C@@H]2c2ccc(CO)cc2I)cc1,0.115,0.669,1.28,-1.14 (inactive),-0.679,-1.03,-0.941,-0.573,-0.7,0.256
COC(=O)C(CC#Cc1ccc2c(c1)[C@]1(C(=O)N2)[C@H](c2ccccc2OCCO)N2[C@H](c3ccccc3)[C@H](c3ccccc3)OC(=O)[C@H]2[C@@H]1C(=O)N1CCN(c2ncccn2)CC1)C(=O)OC,1.01,-0.216,-0.145,-0.376 (inactive),0.683,1.29,0.484,1.27,0.891,0.143
COCCOC(=O)N1C(=O)[C@@]2(c3ccccc31)[C@H](C(=O)Nc1nc3ccccc3s1)[C@H]1C(=O)O[C@H](c3ccccc3)[C@H](c3ccccc3)N1[C@@H]2c1ccccc1OCCO,1.53,0.114,0.653,-0.794 (inactive),0.906,0.783,0.209,0.678,0.0159,0.769
CC(C)(C)OC(=O)N1[C@@H](C=C(Br)Br)COC1(C)C,0.395,-0.16,-0.282,0.104 (inactive),0.382,0.901,0.614,0.164,0.393,0.29
